Data published in PubChem BioAssay AID651692 (Broad Institute, 2012).
Results with a measured potency or affinity are listed apart. Calls of active or inactive are those of the source.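 The calls were made as follows: active = fitted half-maximal concentration for loss of cell signal no higher than twice the top valid tested concentration; inconclusive = flat curve at 30 to 70% inhibition, or poor fit; inactive = flat within 30%, signal rise, or potency above limit.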

Assay: cytotoxicity toward MDA-MB-231 breast cancer cells – cell-based, CellTiter-Glo luminescence, cherry-pick, cytotoxicity control for RAD54 inhibitor project, dose response (AID 651692);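 also: more negative values mean stronger loss of viable cell signal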
Conditions: MDA-MB-231 viability, 24 h; series mostly up to 26 µM

Structure (SMILES)	outcome
CN(C)CCCNc1c2ccccc2nc2ccccc12	inactive
Cc1cccn2c(=O)c3cc(C(=O)NCC4CCCO4)c(=N)n(C4CCCCC4)c3nc12 (stereo not drawn)	inactive
CCNCCNC(=O)c1c(O)c2cccc3c2n(c1=O)CCC3	inactive
Nc1c(C(=O)NCCN2CCOCC2)c2nc3ccccc3nc2n1-c1ccc2c(c1)OCO2	inactive
CCN(CC)CCCNc1nc2ccccc2c2nc(-c3ccncc3)nn12	inactive
CCCCN(C)CCNC(=O)c1cc2c(-c3cccc(OC)c3)nn(C)c2s1	inactive
CCOC(=O)c1cnc2c(C)cc(C)cc2c1NCCCN1CCOCC1	inactive
COc1cccc(-c2nc(NCCN3CCOCC3)c3ccccc3n2)c1O	inactive
CCCN(CCC)CCCNC(=S)Nc1ccc2nc(N3CCN(C)CC3)cc(C)c2c1	inactive
CCN(CC)CCN(C(=O)C1=COCCO1)c1nc2c(OC)ccc(OC)c2s1	inactive
Oc1ccccc1-c1nc(NCCN2CCOCC2)c2ccccc2n1	inactive
CCN(CC)CCOc1c(Br)ccc2c1sc1nc3n(c(=O)c12)CCC3	inactive
COc1ccc(C(=O)Nc2ccc3nc(N4CCN(C)CC4)cc(C)c3c2)c(OC)c1	inactive
COc1ccc(-c2nn(C)c3sc(C(=O)NCCN(C)C)cc23)cc1OC	inactive
NC(=O)CN1CCN(CCN2C(=O)c3cccc4cccc(c34)C2=O)CC1	inactive
CN(C)CCc1cc2c(c3c1ccc1ccccc13)OCO2	inactive
Cc1ccc(S(=O)(=O)NCCCNS(=O)(=O)c2ccccc2[N+](=O)[O-])cc1	inactive
COC(=O)C1=C(C)Nc2nc3ccccc3n2C1c1ccccc1F (stereo not drawn)	inactive
